Test results taken from PubChem BioAssay.
Activity calls are given as the source filed them.

What was measured:
[1] = small molecules captured by biotinylated probe aFSTL3 – biochemical, small-molecule microarray, fluorescence 635/667, stem cell growth factor project, primary screen (AID 1064); conditions: higher = more signal;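 also: measures binding of the biotinylated anti-FSTL3 antibody to printed compounds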
[2] = binders from COS7 lysate, DM2A8 probe, primary screen, torsin A project, cell lysate, small-molecule microarray, fluorescence 635/667 (AID 1065); conditions: higher = more signal, COS7 lysate expressing mutant human TOR1A
[3] = small molecules captured by biotinylated probe aFGF2 – biochemical, small-molecule microarray, fluorescence 635/667, stem cell growth factor project, primary screen (AID 1067); conditions: higher = more signal;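 also: measures binding of biotinylated aFGF2 protein to printed compounds on slides; z-score merges feature fluorescence and signal-to-noise across triplicate slides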
[4] = small molecules captured by biotinylated probe aFGF10 – biochemical, small-molecule microarray, fluorescence 635/667, stem cell growth factor project, primary screen (AID 1071); conditions: higher = more signal;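 also: score merges 667 nm spot intensity and signal to noise from triplicate slides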
[5] = molecular target: Neurogenic locus notch homolog protein 2 (Homo sapiens) (UniProt Q04721); assay: small molecules binding Notch2 protein – biochemical, small-molecule microarray, 635 nm fluorescence, stem cell growth factors, primary screen (AID 1073); conditions: higher = more signal
[6] = molecular target: Pro-neuregulin-1, membrane-bound isoform (Homo sapiens) (UniProt Q02297); assay: small molecules binding neuregulin-1 protein – biochemical, small-molecule microarray, fluorescence 635/667, psychiatric disease protein project, primary screen (AID 1075); conditions: NRG1 binding, 635 nm fluorescence, higher = more signal;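 also: score combines 667 nm spot fluorescence with signal to noise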
[7] = system: Neuregulin-1 EGF-like domain; assay: small molecules binding NRG1 EGF domain – biochemical, small-molecule microarray, 635 nm fluorescence, primary screen (AID 1081); conditions: higher = more signal;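 also: binding of the protein to compounds printed on small-molecule microarray slides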
[8] = FRG1 expression reporter modulators in myotubes – cell-based, C2C12 myotubes, firefly/Renilla luciferase, luminescence, FRG1 inhibition for FSHD, primary screen (AID 1084); conditions: FRG1 promoter luciferase, higher = more signal, called active from +8 up or from −8 down
[9] = small molecules captured by biotinylated probe aFST – biochemical, small-molecule microarray, fluorescence 635/667, stem cell growth factor project, primary screen (AID 1086); conditions: higher = more signal;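 also: score merges 667 nm fluorescence with signal-to-noise of each printed compound spot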
[10] = binders of probe aHhip on microarray, primary screen, stem cell growth factor project, biochemical, small-molecule microarray, fluorescence 635/667 (AID 1087); conditions: higher = more signal;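 also: score merges spot fluorescence at 667nm with spot signal to noise ratio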
[11] = system: PRMT1 (protein arginine N-methyltransferase 1); assay: small molecules binding arginine methyltransferase PRMT1 – biochemical, small-molecule microarray, 635 nm fluorescence, primary screen (AID 1088); conditions: higher = more signal;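 also: binding of Prmt1 protein to compounds spotted on small-molecule microarray slides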
[12] = growth effects on S. cerevisiae YJM789 – YJM789 clinical isolate, OD600, 24 h, basal, primary screen (AID 1089); conditions: higher = more signal, called active from +8 up or from −8 down;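 also: growth of clinical yeast isolate S. cerevisiae YJM 789 seeded 1000 cells per well; test concentration not given here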
[13] = S. pombe growth modifiers, basal conditions – strain 972, OD600, 24 h, no modulator, primary screen (AID 1090);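 also: basal condition with compound alone and no growth modifier present; test concentration not given here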; conditions: S. pombe 972 growth, higher = more signal, called active from +8 up or from −8 down
[14] = budding yeast growth modifiers under rapamycin – strain BY4716, OD600, 96 h, primary screen (AID 1091); also: test concentration not given here; conditions: S. cerevisiae BY4716 + rapamycin, higher = more signal, called active from +8 up or from −8 down
[15] = molecular target: Torsin-1A-interacting protein 2 (Homo sapiens) (UniProt Q8NFQ8); assay: small molecules binding lysate-expressed LULL1 – cell lysate, human LULL1 lysate, 635/667 nm fluorescence, primary screen (AID 1092); conditions: small-molecule microarray, hLULL1 lysate binding, 635 nm fluorescence; higher = more signal;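 also: probe is lysate of COS7 cells overexpressing human LULL1; score merges per-feature 667 nm fluorescence with signal-to-noise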
[16] = optical density change of DRC41 E. coli – strain DRC41, OD650, 24 h, E. coli filamentation project, primary screen (AID 1093);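 also: MC1000 strain lacking acrAB efflux and sulA so SOS filamentation is blocked; test concentration not given here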; conditions: E. coli DRC41 growth, higher = more signal, called active from +8 up or from −8 down
[17] = probe aLefty2 binding to arrayed compounds – biochemical, biotinylated probe, 635/667 nm fluorescence, primary screen (AID 1094); conditions: small-molecule microarray, higher = more signal;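 also: score merges spot fluorescence near 667 nm with spot signal-to-noise ratio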
[18] = system: Noggin (protein binding on small-molecule microarray); assay: small molecules binding Noggin protein – biochemical, 635/667 nm fluorescence, primary screen (AID 1095); conditions: 635 nm fluorescence, higher = more signal;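 also: score merges 667 nm feature fluorescence with signal to noise over triplicate slides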
[19] = molecular target: Neurogenic locus notch homolog protein 3 (Homo sapiens) (UniProt Q9UM47); assay: small molecules binding NOTCH3 protein – biochemical, 635/667 nm fluorescence, primary screen (AID 1096); conditions: small-molecule microarray, 635 nm fluorescence, higher = more signal
[20] = probe aEGFR binding to arrayed compounds – biochemical, biotinylated probe, 635/667 nm fluorescence, primary screen (AID 1097); conditions: small-molecule microarray, higher = more signal;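 also: probe is a biotinylated anti-EGFR antibody binding compounds printed on slides; score combines fluorescence near 667 nm and signal to noise of each spot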

Chain of Neurogenic locus notch homolog protein 3 (Homo sapiens) (Q9UM47 whole entry, looked up): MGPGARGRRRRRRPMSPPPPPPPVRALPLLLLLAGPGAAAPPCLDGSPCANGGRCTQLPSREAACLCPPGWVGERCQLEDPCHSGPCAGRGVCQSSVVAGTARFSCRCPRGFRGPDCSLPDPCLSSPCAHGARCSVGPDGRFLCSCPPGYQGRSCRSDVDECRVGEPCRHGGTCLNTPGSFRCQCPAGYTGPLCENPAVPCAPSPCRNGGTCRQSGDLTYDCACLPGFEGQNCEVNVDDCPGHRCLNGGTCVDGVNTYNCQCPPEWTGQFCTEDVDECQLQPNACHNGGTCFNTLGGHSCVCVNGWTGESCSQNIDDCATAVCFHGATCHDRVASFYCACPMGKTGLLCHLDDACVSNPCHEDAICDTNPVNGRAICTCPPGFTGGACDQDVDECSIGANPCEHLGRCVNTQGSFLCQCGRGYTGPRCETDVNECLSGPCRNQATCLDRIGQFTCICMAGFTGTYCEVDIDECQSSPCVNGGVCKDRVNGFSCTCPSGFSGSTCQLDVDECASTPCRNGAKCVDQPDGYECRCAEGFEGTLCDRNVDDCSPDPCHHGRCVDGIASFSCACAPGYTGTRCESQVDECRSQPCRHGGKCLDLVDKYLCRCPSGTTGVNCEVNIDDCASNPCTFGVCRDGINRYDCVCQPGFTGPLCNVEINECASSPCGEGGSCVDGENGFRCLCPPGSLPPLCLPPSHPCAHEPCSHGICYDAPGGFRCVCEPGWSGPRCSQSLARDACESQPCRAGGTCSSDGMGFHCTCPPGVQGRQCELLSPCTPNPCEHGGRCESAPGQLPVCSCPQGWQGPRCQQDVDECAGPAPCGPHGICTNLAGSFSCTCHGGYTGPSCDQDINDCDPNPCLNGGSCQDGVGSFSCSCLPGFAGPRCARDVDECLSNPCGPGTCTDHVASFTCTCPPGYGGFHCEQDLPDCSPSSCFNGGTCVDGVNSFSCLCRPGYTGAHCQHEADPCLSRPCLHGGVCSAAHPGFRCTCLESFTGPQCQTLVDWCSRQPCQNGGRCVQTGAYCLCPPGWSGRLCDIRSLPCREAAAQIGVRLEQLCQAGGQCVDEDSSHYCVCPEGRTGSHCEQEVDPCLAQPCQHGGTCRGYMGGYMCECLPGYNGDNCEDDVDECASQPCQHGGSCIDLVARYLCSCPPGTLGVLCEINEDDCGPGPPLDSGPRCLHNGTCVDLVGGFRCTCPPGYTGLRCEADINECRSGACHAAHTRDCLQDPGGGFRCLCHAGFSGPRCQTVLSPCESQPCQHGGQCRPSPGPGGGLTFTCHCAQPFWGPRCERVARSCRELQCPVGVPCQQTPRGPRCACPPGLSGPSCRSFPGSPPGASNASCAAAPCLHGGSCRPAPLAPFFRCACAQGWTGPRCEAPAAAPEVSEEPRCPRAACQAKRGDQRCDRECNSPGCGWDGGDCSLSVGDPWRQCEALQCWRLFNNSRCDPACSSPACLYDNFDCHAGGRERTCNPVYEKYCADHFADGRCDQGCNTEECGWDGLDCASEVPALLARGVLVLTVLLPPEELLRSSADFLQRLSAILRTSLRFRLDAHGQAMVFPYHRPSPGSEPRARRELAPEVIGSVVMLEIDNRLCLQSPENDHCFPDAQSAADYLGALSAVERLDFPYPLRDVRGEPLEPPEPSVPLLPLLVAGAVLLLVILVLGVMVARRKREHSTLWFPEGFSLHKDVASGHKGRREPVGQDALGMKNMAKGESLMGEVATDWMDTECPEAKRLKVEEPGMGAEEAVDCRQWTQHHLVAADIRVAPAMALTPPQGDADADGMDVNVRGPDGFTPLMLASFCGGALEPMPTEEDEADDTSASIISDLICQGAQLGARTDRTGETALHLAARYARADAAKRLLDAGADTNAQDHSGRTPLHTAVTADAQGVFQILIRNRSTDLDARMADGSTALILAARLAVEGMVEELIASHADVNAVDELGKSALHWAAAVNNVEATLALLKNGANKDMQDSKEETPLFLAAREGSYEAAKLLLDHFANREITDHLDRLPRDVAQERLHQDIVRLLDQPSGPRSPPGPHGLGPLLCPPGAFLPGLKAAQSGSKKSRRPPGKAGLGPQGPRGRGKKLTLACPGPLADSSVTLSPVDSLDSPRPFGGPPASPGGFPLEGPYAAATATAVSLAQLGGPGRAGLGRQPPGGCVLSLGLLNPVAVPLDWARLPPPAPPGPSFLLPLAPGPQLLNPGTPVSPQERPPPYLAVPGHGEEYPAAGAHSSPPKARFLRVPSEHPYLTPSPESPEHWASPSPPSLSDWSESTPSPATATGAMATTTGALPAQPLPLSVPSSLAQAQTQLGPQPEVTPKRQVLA
Chain of Neurogenic locus notch homolog protein 2 (Homo sapiens) (Q04721 whole entry, looked up, canonical isoform): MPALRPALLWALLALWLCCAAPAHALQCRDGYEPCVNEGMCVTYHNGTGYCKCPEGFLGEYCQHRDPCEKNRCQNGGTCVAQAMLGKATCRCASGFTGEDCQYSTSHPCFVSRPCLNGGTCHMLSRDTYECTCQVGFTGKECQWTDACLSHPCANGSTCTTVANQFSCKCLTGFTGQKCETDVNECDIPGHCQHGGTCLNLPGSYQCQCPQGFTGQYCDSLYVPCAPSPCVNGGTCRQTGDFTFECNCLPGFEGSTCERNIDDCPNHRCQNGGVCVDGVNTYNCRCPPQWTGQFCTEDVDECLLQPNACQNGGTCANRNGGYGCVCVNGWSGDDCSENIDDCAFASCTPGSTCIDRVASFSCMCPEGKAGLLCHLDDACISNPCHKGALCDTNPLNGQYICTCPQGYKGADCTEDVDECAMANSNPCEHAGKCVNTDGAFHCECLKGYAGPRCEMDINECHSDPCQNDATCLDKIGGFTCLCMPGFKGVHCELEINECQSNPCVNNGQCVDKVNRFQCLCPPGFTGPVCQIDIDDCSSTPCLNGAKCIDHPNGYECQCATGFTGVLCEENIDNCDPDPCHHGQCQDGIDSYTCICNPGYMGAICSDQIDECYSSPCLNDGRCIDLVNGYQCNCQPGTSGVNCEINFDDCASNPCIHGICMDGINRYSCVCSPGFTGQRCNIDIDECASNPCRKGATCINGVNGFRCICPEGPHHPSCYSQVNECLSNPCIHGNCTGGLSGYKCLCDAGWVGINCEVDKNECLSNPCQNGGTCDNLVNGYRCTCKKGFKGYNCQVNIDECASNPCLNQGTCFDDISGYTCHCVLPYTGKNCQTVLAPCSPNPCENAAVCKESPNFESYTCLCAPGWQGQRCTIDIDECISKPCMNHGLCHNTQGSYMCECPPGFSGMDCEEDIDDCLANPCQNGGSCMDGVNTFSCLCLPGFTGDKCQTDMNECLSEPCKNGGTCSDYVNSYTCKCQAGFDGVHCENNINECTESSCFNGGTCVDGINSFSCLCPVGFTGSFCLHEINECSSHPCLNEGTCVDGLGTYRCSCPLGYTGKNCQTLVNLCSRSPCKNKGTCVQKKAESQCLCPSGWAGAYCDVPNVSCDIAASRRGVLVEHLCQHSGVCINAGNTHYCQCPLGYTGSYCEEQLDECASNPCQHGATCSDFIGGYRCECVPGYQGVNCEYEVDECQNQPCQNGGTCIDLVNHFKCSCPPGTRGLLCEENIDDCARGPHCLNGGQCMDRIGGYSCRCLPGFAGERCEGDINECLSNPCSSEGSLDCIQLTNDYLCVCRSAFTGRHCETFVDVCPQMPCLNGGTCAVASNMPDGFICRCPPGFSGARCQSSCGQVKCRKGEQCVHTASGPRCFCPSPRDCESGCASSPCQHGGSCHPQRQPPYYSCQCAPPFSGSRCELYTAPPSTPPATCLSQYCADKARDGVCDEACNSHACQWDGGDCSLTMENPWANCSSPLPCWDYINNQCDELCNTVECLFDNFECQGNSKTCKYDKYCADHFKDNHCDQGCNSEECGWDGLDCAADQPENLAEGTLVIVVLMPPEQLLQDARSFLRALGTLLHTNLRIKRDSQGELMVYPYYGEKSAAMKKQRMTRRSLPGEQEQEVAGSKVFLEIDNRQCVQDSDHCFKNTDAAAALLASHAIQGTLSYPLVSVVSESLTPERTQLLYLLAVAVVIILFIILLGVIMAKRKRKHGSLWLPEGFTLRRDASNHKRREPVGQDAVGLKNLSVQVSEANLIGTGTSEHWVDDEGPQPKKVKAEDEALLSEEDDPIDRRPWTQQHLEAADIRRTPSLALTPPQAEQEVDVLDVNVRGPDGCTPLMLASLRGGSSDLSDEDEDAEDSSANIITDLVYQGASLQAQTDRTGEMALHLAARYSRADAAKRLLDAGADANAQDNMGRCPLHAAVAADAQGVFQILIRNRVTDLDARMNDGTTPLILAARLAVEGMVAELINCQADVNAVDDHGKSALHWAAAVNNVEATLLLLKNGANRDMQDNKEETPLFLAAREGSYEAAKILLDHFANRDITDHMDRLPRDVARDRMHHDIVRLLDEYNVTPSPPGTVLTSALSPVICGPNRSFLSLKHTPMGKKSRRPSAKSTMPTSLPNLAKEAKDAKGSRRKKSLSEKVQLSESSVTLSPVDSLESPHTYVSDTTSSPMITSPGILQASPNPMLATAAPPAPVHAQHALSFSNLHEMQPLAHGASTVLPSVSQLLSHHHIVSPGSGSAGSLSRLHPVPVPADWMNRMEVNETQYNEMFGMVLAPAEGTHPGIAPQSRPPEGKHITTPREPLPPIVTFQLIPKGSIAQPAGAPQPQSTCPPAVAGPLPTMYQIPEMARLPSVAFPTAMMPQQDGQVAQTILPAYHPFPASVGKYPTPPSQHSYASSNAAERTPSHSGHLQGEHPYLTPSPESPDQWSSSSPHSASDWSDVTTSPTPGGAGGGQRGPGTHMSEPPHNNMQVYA

Row | Structure (SMILES) | composite z-score [1] | composite z-score [2] | composite z-score [3] | composite z-score [4] | composite z-score [5] | composite z-score [6] | composite z-score [7] | z-score [8] | composite z-score [9] | composite z-score [10] | composite z-score [11] | z-score [12] | z-score [13] | z-score [14] | composite z-score [15] | z-score [16] | composite z-score [17] | composite z-score [18] | composite z-score [19] | composite z-score [20]
1 | OCCCC1=CC(c2cccs2)N(Cc2cccc(OC(F)(F)F)c2)CC1 (stereo not given) | -0.24 | -0.487 | -0.11 | -0.331 | -0.763 | -0.222 | 0.44 | 0.67 (inactive) | -0.941 | 0.0401 | 0.532 | -2.28 (inactive) | -14.6 (active) | 1.15 (inactive) | 0.365 | -0.15 (inactive) | -0.0998 | 0.0008 | -0.602 | -0.115
2 | O=C1O[C@@H](c2ccccc2)[C@@H](c2ccccc2)N2[C@@H](c3ccc(O)cc3)[C@]3(C(=O)Nc4ccc(C#CC5=CCCCC5)cc43)[C@@H](C(=O)Nc3nc4ccccc4s3)[C@H]12 | -0.371 | 0.449 | -0.0455 | 1.27 | 1.5 | 1.34 | 1.18 | -0.453 (inactive) | 0.647 | -0.171 | 1.54 | 0.424 (inactive) | 0.015 (inactive) | 0.606 (inactive) | 2.86 | 0.481 (inactive) | 0.455 | 1.04 | 1.04 | 0.127
3 | C[N+](C)(C)CCCCNC(=O)[C@H]1C[C@H]2C(=O)NCC(=O)N2[C@H]1c1ccc(O)cc1 | -0.392 | 1.83 | -0.0466 | 1.12 | 0.943 | 0.584 | 1.38 | 0.0635 (inactive) | 0.383 | -0.156 | 1.46 | -0.826 (inactive) | 0.0918 (inactive) | -1.71 (inactive) | 1.84 | 0.509 (inactive) | 0.0823 | 2.01 | 1.04 | 0.154
4 | CCCC[C@H]1OB(O)C[C@H]2C1=C(COc1ccccc1)Cn1c(=O)n(-c3ccccc3)c(=O)n12 | -0.211 | 0.556 | -0.145 | 0.279 | 0.403 | 1.01 | 0.77 | -0.971 (inactive) | 0.415 | -0.164 | 0.905 | 0.54 (inactive) | -4.94 (inactive) | 0.59 (inactive) | 2.24 | -0.298 (inactive) | -0.116 | 0.836 | 0.733 | -0.0947
5 | CC(C)CN1C(=O)[C@@]2(Cc3ccccc31)c1ccccc1C(=O)N(Cc1ccccc1)[C@H]2c1ccc(CO)cc1 | 0.849 | -0.675 | -0.148 | -0.0466 | -0.713 | -0.544 | -0.152 | -0.314 (inactive) | -0.759 | -0.261 | -0.594 | -0.0832 (inactive) | -0.519 (inactive) | -1.46 (inactive) | 0.771 | -0.336 (inactive) | -0.131 | -0.34 | -0.395 | -0.348
6 | C=CCNC(=O)[C@@H]1[C@H]2C(=O)O[C@H](c3ccccc3)[C@H](c3ccccc3)N2[C@H](c2ccc(O)cc2)[C@@]12C(=O)Nc1ccc(C#CCCO)cc12 | 0.0065 | -0.395 | -0.13 | 0.508 | -1.34 | 1.37 | -0.353 | -0.0378 (inactive) | -1.05 | -0.251 | -0.36 | -0.328 (inactive) | -0.397 (inactive) | -0.301 (inactive) | 2.17 | 2.31 (inactive) | -0.259 | -1.2 | -0.261 | -0.261
7 | O=C1OCCC=C[C@H]2OC34C=CCN(Cn5nnc6ccccc65)C(=O)[C@H]3N(CCCCCO)C(=O)[C@@H]4C12 (stereo not given in full) | 0.122 | 1.66 | -0.176 | -0.328 | -0.407 | 2.18 | 1.48 | -0.21 (inactive) | -0.118 | -0.306 | -0.285 | -0.0057 (inactive) | -0.439 (inactive) | -0.506 (inactive) | 1.43 | 0.141 (inactive) | -0.0674 | -0.825 | -0.135 | -0.2
8 | COc1cc2c(cc1OC)CN(C(=O)[C@@H]1[C@H]3C(=O)O[C@H](c4ccccc4)[C@H](c4ccccc4)N3[C@H](c3ccc(O)cc3)[C@@]13C(=O)Nc1ccc(C#CCNC(N)=O)cc13)CC2 | -0.133 | -0.121 | -0.0616 | 0.411 | 0.578 | 0.559 | 0.544 | 0.238 (inactive) | 0.75 | -0.0994 | 0.666 | 1.1 (inactive) | 1.27 (inactive) | 1.48 (inactive) | 1.22 | 0.364 (inactive) | 0.0835 | 1.03 | 0.802 | -0.0455
9 | COC(=O)[C@@]1(Cc2ccc(F)cc2)[C@H]2c3cc(C(=O)N4CCCC4)n(Cc4ccccc4)c3C[C@H]2CN1C(=O)c1ccccc1 | 0.106 | -0.663 | 0.0451 | 0.19 | 1.56 | 1.83 | 1.12 | 1.2 (inactive) | 1.23 | 0.0578 | -0.101 | -0.136 (inactive) | 1.31 (inactive) | 1.24 (inactive) | 3.22 | 0.21 (inactive) | 0.391 | -0.486 | 0.783 | 0.0953
10 | COC(=O)[C@@]1(Cc2ccc(F)cc2)[C@H]2c3cc(C(=O)N(C)C)n(CCSCCO)c3C[C@H]2CN1C(=O)c1ccccc1 | 0.304 | 0.273 | 0.203 | 0.487 | 1.36 | 1.95 | 0.943 | 1.29 (inactive) | 0.568 | -0.0029 | 0.0793 | 0.125 (inactive) | 0.642 (inactive) | -0.0109 (inactive) | 2.72 | 0.162 (inactive) | 0.0126 | -0.443 | 0.229 | -0.162
